# Assay results as given in PubChem BioAssay (Tox21).
# Values without a mark were called inactive. Records with an inconclusive call do not appear. Entries that show only a call come without a potency. Calls of active or inactive are those of the source. Unless noted, the call rests on the fitted dose curve; in most records, active means well fitted curve in the direction sought with a large enough effect in the repeat runs; inconclusive means weak or mixed curves; inactive means no such curve, though single readings can be large; an effect the other way counts as inactive or inconclusive.
# Tests used:
# [1] = qHTS assay for small molecule agonists of the p53 signaling pathway (AID 651631; calls by dose curve; further: nearly all actives have a fitted effect of over 15% in size)
# In short: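 We treat p53RE-bla HCT-116 cells with compounds for 16 h at 37 °C, add LiveBLAzer B/G FRET substrate for 2 h at room temperature, and measure fluorescence intensity.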
# [2] = qHTS assay for small molecule agonists of the p53 signaling pathway - cell viability (AID 651633; calls by dose curve;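 further: p53RE-bla HCT reporter cells with a stable beta-lactamase p53 reporter; series mostly up to about 83 µM; nearly all actives have a fitted effect of over 30% in size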)
# In short: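 p53RE-bla cells were treated with compound for 16 hours at 37 C. Cytotoxicity was then measured as CellTiter-Glo luminescence after 30 min at room temperature.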
# [3] = qHTS assay for small molecules that induce genotoxicity in human embryonic kidney cells expressing luciferase-tagged ATAD5 - cell viability (AID 651634; calls by dose curve; further: nearly all actives have a fitted effect of over 25% in size)
# In short: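 Seeding of 2,000 HEK293T ATAD5-luciferase cells per well preceded pin-tool compound transfer. Plates sat 15.5 hr at 37C under 5% CO2, then fluorescence was read after 30 min with CellTiter-Fluor.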
# [4] = qHTS assay for small molecule disruptors of the mitochondrial membrane potential - cell viability (AID 720634; calls by dose curve;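 further: human HepG2 liver cancer cells; series mostly up to about 83 µM; nearly all actives have a fitted effect of over 20% in size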)
# In short: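 Measuring cytotoxicity alongside mitochondrial potential, the screen quantified ATP by luminescence in HepG2 cells after 1 hr compound incubation and a 30 min room-temperature CellTiter-Glo step.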
# [5] = qHTS assay to test for compound auto fluorescence at 590 nm (red) in HepG2 cells (AID 720674)
# In short: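 Seeding: 2,000 HepG2 cells/well, MEM/10% FBS, overnight 37 C. Dosing: compound vs DMSO. Incubation: 1 hr, 37 C, 5% CO2. Read: fluorescence 540 ex/590 em, Rose Bengal sodium as red reference.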
# [6] = qHTS assay to test for compound auto fluorescence at 535 nm (green) in HepG2 cells (AID 720675)
# [7] = qHTS assay to test for compound auto fluorescence at 590 nm (red) in HEK293 cells (AID 720679)
# In short: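 Autofluorescence equivalency to Rose Bengal sodium, 540/590nm, in HEK293 cells exposed overnight to 23 nL compound per well.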
# [8] = qHTS assay to test for compound auto fluorescence at 535 nm (green) in HEK293 cells (AID 720680)
# [9] = qHTS assay to test for compound auto fluorescence at 460 nm (blue) in HEK293 cell free culture (AID 720681)
# In short: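 Compounds were added to cell-free DMEM with 10% FBS and fluorescence read directly. The blue channel used 405 nm excitation and 460 nm emission, with triamterene as the reference fluorophore.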
# [10] = qHTS assay to test for compound auto fluorescence at 535 nm (green) in HEK293 cell free culture (AID 720682)
# In short: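 Green-channel intensity (Ex/Em 485/535 nm) was recorded from compound-treated wells containing only DMEM with 10% FBS. Fluorescein provided the equivalency standard.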
# [11] = qHTS assay to test for compound auto fluorescence at 590 nm (red) in HepG2 cell free culture (AID 720684)
# In short: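 Compounds are added to culture medium (MEM, 10% FBS) lacking cells, then fluorescence is read at excitation 540 nm, emission 590 nm, with Rose Bengal sodium as the equivalency standard.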
# [12] = qHTS assay to test for compound auto fluorescence at 535 nm (green) in HepG2 cell free culture (AID 720686)
# [13] = qHTS assay to test for compound auto fluorescence at 460 nm (blue) in HepG2 cells (AID 720687)
# In short: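 HepG2 cells in MEM with 10% FBS, attached overnight at 37 C, were exposed to compound or DMSO for 1 hr at 37 C, 5% CO2. Blue fluorescence was read at 405/460 nm, with triamterene as reference fluorophore.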
# [14] = molecular target: Glucocorticoid receptor (Homo sapiens) (UniProt P04150); assay: qHTS assay to identify small molecule agonists of the glucocorticoid receptor (GR) signaling pathway (AID 720691; active means well fitted activation curve with a large enough effect in the signal ratio in the repeat runs, not every such curve was filed as active; the % refers to the signal ratio)
# Sequence of Glucocorticoid receptor (Homo sapiens) (P04150 whole entry, looked up): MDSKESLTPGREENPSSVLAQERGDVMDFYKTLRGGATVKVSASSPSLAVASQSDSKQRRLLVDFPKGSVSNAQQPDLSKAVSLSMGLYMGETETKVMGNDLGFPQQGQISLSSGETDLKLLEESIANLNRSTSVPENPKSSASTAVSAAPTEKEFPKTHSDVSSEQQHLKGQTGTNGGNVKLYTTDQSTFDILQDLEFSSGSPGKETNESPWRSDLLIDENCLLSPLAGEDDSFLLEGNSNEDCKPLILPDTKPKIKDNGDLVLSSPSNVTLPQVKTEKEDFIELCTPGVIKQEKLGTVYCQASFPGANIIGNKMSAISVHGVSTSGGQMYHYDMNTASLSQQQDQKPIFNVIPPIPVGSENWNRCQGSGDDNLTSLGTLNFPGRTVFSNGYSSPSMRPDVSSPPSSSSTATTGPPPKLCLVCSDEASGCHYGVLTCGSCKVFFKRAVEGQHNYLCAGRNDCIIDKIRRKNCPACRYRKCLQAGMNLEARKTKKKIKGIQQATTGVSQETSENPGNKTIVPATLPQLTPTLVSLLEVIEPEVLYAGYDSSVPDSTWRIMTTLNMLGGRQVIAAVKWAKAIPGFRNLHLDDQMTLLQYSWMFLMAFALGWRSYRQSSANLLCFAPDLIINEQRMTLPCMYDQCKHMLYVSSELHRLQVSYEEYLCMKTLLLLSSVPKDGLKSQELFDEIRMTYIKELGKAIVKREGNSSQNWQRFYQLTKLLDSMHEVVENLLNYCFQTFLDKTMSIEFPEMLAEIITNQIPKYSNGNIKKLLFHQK
# In short: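 Reporter read-out: fluorescence intensity following 2 h room-temperature LiveBLAzer B/G FRET substrate loading. Prior step: GR-bla HeLa cells held 4 h, then treated 18 h at 37 C.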
# [15] = qHTS assay to test for compound auto fluorescence at 460 nm (blue) in HEK293 cells (AID 720678)
# In short: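 Auto fluorescence in the blue band was quantified as triamterene equivalency. HEK293 cells were seeded at 2,000/well, dosed after a 4-5 hr attachment, and kept overnight at 37C before the 405/460 nm reading.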
# [16] = qHTS assay to test for compound auto fluorescence at 590 nm (red) in HEK293 cell free culture (AID 720683)
# In short: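 Cell-free wells of DMEM with 10% FBS received compound, and intrinsic fluorescence was read at excitation/emission 540/590 nm. Values expressed as equivalence to Rose Bengal sodium.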
# [17] = molecular target: Glucocorticoid receptor (Homo sapiens) (UniProt P04150); assay: qHTS assay to identify small molecule antagonists of the glucocorticoid receptor (GR) signaling pathway (AID 720692; active means well fitted inhibition curve with a large enough effect in the signal ratio in the repeat runs, not every such curve was filed as active; the % refers to the signal ratio; further: potency means the concentration at half of the fitted maximal effect)
# In short: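 Dexamethasone (5 nM final) stimulated a stably integrated GRE-beta-lactamase reporter in HeLa cells during 18 h co-incubation with compounds; signal was quantified as fluorescence intensity of B/G FRET substrate after 2 h.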
# [18] = qHTS assay for small molecules that induce genotoxicity in human embryonic kidney cells expressing luciferase-tagged ATAD5 (AID 651632); further: nearly all actives have a fitted effect of over 15% in size
# In short: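 Reporter cells (HEK293T) express luciferase-tagged ATAD5, a protein that accumulates after DNA damage. Treat 16 hr at 37C/5% CO2, add Amplite, wait 30 min at RT, and read luminescence.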
# [19] = qHTS assay for small molecule disruptors of the mitochondrial membrane potential (AID 720635)
# In short: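 HepG2 cells exposed to compound 1 hr at 37C, then Mito-MPS dye 30 min. Ratio read of aggregate (540/590 nm) versus monomer (490/535 nm) fluorescence.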
# [20] = qHTS assay to test for compound auto fluorescence at 460 nm (blue) in HepG2 cell free culture (AID 720685)
# In short: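 Compound (23 nL) or DMSO pinned into cell-free MEM with 10% FBS; blue fluorescence read at 405/460 nm excitation/emission, expressed as auto-fluorescence equivalency to triamterene.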
smiles,measurement,setting,value
O=C(O)c1ccc(O)cc1O,Potency,[1],inactive
same,Potency,[2],inactive
same,Potency,[3],inactive
same,outcome,[4],inactive
same,outcome,[5],inactive
same,outcome,[6],inactive
same,outcome,[7],inactive
same,outcome,[8],inactive
same,Potency,[9],inactive
same,outcome,[10],inactive
same,outcome,[11],inactive
same,outcome,[12],inactive
same,Potency,[13],inactive
same,Potency,[14],inactive
CCCCCC,Potency,[1],inactive
same,Potency,[2],inactive
same,Potency,[3],inactive
same,outcome,[4],inactive
same,outcome,[5],inactive
same,outcome,[6],inactive
same,Potency,[15],inactive
same,outcome,[7],inactive
same,outcome,[8],inactive
same,Potency,[9],inactive
same,outcome,[10],inactive
same,outcome,[16],inactive
same,outcome,[11],inactive
same,outcome,[12],inactive
same,Potency,[13],inactive
same,Potency,[14],inactive
same,Potency,[17],inactive
CC[C@H]1OC(=O)[C@H](C)[C@@H](O[C@H]2C[C@@](C)(OC)[C@@H](O)[C@H](C)O2)[C@H](C)[C@@H](O[C@@H]2O[C@H](C)C[C@H](N(C)C)[C@H]2O)[C@](C)(O)C[C@@H](C)/C(=N\OCOCCOC)[C@H](C)[C@@H](O)[C@]1(C)O,Potency,[18],inactive
same,Potency,[2],inactive
same,Potency,[3],inactive
same,outcome,[4],inactive
same,Potency,[19],inactive
same,outcome,[5],inactive
same,outcome,[6],inactive
same,Potency,[15],inactive
same,outcome,[7],inactive
same,outcome,[8],inactive
same,Potency,[9],inactive
same,outcome,[10],inactive
same,outcome,[16],inactive
same,outcome,[11],inactive
same,Potency,[20],inactive
same,outcome,[12],inactive
same,Potency,[13],inactive
same,Potency,[14],inactive
same,Potency,[17],inactive
O=C(Oc1ccccc1)c1ccc2ccccc2c1O,Potency,[1],inactive
same,Potency,[2],inactive
same,Potency,[3],inactive
same,outcome,[6],inactive
same,Potency,[15],inactive
same,outcome,[7],inactive
same,Potency,[9],inactive
same,outcome,[10],inactive
same,outcome,[16],inactive
same,outcome,[11],inactive
same,Potency,[20],inactive
same,outcome,[12],inactive
same,Potency,[13],inactive
same,Potency,[14],inactive
CC(C)CC(O)CC(C)C,Potency,[1],inactive
same,Potency,[2],inactive
same,Potency,[3],inactive
same,outcome,[4],inactive
same,outcome,[5],inactive
same,outcome,[6],inactive
same,Potency,[15],inactive
same,outcome,[7],inactive
same,outcome,[8],inactive
same,Potency,[9],inactive
same,outcome,[10],inactive
same,outcome,[16],inactive
same,outcome,[11],inactive
same,Potency,[20],inactive
same,outcome,[12],inactive
same,Potency,[13],inactive
same,Potency,[14],inactive
same,Potency,[17],inactive
CC[C@@H](CO)NCCN[C@@H](CC)CO,Potency,[1],inactive
same,Potency,[2],inactive
same,Potency,[3],inactive
same,outcome,[4],inactive
same,Potency,[19],inactive
same,"fluorescence, relative to Rose Bengal",[5],-0.504% [at 18.6 µM]
same,"fluorescence, % of fluorescein control",[6],0.0308% [at 18.6 µM]
same,"fluorescence, % of triamterene",[15],0.0077% [at 18.6 µM]
same,"fluorescence, % of fluorescein",[8],-0.0101% [at 18.6 µM]
same,"fluorescence, % of fluorescent control",[9],0.0181% [at 18.6 µM]
same,activity change,[10],0.014% [at 18.6 µM]
same,"fluorescence, % of fluorescent control",[16],0.0179% [at 18.6 µM]
same,"fluorescence, % of Rose Bengal",[11],0.0051% [at 18.6 µM]
same,"fluorescence, % of fluorescent control",[20],0.0488% [at 18.6 µM]
same,"fluorescence, % of fluorescent control",[13],-0.0204% [at 18.6 µM]
CCCCCCCC/C=C\CCCCCCCC(=O)OCCO,Potency,[18],inactive
same,Potency,[2],inactive
same,Potency,[3],inactive
same,outcome,[4],inactive
same,Potency,[19],inactive
same,outcome,[5],inactive
same,outcome,[6],inactive
same,outcome,[7],inactive
same,outcome,[8],inactive
same,Potency,[9],inactive
same,outcome,[10],inactive
same,outcome,[11],inactive
same,Potency,[20],inactive
same,outcome,[12],inactive
same,Potency,[13],inactive
same,Potency,[14],inactive
same,Potency,[17],57.8 µM (active)
